Measured values taken from PubChem BioAssay AID1224864 (Chung Lab, Department of Pediatrics, Emory University, 2016).
Hit rate of the full screen: of about 2,000 compounds, about 20 (1%) were called active. The rule behind the calls is not given here. Shown is part of a subset that was picked to be rich in actives. Residues, ends and D or L forms follow the SMILES beside them. *: point of attachment. Boc = CC(C)(C)OC(=O)*

Target: Cystic fibrosis transmembrane conductance regulator (Homo sapiens) (UniProt P13569)
Test: F508del-CFTR plasma membrane relocalization enhancers – imaging, HeLa, high-content microscopy, immunofluorescence, primary screen (AID 1224864);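 note: HeLa cells stably expressing F508del-CFTR stained with 3G11 antibody against NBD1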;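 for plasma membrane CFTR intensity: mean immunofluorescence in a thin cell-margin band taken as plasma membrane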
Conditions: PM immunofluorescence imaging, 24 h, at 10 µM, stronger effect = higher value, relative to vehicle wells set at 100; total CFTR intensity: measured here: total cellular F508del-CFTR signal

Sequence of Cystic fibrosis transmembrane conductance regulator (Homo sapiens) (P13569 whole entry, looked up, stated change not applied): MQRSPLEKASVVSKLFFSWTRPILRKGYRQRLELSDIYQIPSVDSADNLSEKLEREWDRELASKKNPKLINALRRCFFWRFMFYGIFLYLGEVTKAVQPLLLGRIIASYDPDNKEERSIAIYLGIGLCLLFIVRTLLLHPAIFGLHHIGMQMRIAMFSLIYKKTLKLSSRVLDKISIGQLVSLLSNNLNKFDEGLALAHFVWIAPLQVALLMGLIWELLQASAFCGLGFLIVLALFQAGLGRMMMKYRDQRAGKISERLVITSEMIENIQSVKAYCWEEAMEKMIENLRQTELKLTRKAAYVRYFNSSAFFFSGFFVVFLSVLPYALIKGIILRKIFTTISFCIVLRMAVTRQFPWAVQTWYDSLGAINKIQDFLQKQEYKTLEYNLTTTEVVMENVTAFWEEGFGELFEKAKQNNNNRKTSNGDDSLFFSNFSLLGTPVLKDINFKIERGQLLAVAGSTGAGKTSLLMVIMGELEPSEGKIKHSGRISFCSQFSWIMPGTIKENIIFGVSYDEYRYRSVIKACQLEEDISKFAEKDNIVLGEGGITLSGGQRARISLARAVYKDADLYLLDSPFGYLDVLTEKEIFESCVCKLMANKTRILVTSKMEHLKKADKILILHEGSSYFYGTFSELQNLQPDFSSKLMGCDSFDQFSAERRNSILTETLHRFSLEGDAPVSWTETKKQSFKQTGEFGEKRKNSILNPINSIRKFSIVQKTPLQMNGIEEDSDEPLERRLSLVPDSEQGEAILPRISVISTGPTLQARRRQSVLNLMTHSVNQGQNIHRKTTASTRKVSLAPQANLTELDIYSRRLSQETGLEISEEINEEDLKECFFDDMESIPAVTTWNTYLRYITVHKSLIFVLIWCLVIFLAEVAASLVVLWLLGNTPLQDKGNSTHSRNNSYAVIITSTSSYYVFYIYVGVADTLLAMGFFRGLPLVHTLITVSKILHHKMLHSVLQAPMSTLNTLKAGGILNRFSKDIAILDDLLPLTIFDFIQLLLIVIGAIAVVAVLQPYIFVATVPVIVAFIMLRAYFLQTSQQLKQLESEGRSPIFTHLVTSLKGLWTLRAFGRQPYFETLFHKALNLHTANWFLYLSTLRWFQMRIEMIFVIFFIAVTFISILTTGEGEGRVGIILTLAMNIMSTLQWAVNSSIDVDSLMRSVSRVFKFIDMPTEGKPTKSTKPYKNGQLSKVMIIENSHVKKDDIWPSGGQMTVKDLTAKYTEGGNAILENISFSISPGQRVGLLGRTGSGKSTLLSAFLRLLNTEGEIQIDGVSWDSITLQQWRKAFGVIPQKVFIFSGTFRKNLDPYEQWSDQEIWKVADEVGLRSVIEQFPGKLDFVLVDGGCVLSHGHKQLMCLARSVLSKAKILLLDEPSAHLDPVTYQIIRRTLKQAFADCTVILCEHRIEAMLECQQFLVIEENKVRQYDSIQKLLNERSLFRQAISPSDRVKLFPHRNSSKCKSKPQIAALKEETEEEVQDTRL

| Compound | plasma membrane CFTR intensity | total CFTR intensity [%] |
| --- | --- | --- |
| CC(C)(C)OC(=O)N1CCCC1C(=O)NC(Cc1ccccc1)C(=O)O (stereo not drawn) (Boc-Pro-Phe-OH; configuration not given here) | 96% (inactive) | 102 |
| COc1cc2ccc(=O)oc2c(O)c1OCC=C(C)C | 86% (inactive) | 92 |
| S=C(NCc1ccccc1)NCc1cccc(CNC(=S)NCc2ccccc2)c1 | 79% (inactive) | 81 |
| O=C(O)c1ccc(OCCn2ccnc2)cc1 | 77% (inactive) | 82 |
| COC1CCCCC1Nc1ccc(C)c(C)c1 (stereo unspecified) | 80% (inactive) | 82 |
| CN(C)c1ccc(CNCCC(Cc2ccccc2)c2ccco2)cc1 (stereo unspecified) | 50% (inactive) | 41 |
| Cc1cc(C)cc(Nc2nc3c([nH]2)c(=O)n(C)c(=O)n3C)c1 | 98% (inactive) | 95 |
| COc1cc(-c2nnc(-c3cccs3)o2)cc(OC)c1OC | 96% (inactive) | 87 |
| CN(C)c1cc(NC(=O)CN2CCOCC2)c2ccccc2n1 | 91% (inactive) | 88 |
| O=C(CN1C(=O)c2ccccc2S1(=O)=O)Nc1ccccc1 | 84% (inactive) | 82 |
| COC(=O)c1cc(-c2ccc(C)o2)nc2ccccc12 | 96% (inactive) | 99 |
| CCCCC/C=C\C[C@H](O)/C=C/c1cccc(C[C@H](O)CCCCO)n1 | 107% (active) | 126 |
| O=C(Cc1ccccc1)NNC(=O)Cc1ccccc1 | 74% (inactive) | 77 |
| CC(C)NC[C@@H](O)c1ccc(O)c(O)c1 | 100% (inactive) | 111 |
| CC(=O)[C@@]1(O)CC[C@H]2[C@@H]3CCC4=CC(=O)CC[C@]4(C)[C@H]3CC[C@@]21C | 88% (inactive) | 89 |
| CCc1cc(=O)oc2cc(C)c(CN3CCCC(C)C3)c(O)c12 (stereo unspecified) | 88% (inactive) | 88 |
| COc1ccc(NC(=O)N2CCCCC2c2cccnc2)cc1 (stereo unspecified) | 84% (inactive) | 84 |
| O=c1nc2n(c3c1oc1ccccc13)Cc1ccccc1-2 | 131% (inactive) | 133 |
| CCCC1O[C@@H]2C[C@H]3[C@@H]4CCC5=CC(=O)C=C[C@]5(C)[C@H]4[C@@H](O)C[C@]3(C)[C@]2(C(=O)CO)O1 (stereo partly specified) | 123% (active) | 137 |
| CC(=O)[C@@H]1[C@@H](C(=O)c2ccc(C)cc2)[C@]2(C(=O)Nc3ccccc32)[C@H]2C=Cc3cc(F)ccc3N12 | 77% (inactive) | 114 |
| CCN(CC)CCOC(=O)C(c1ccccc1)c1ccccc1 | 86% (inactive) | 84 |
| CCOc1ccccc1OCCOc1ccc(F)cc1 | 86% (inactive) | 86 |

| Compound | plasma membrane CFTR intensity | total CFTR intensity [%] |
| --- | --- | --- |
| C#C[C@]1(O)CC[C@H]2[C@@H]3CCc4cc(OC)ccc4[C@H]3CC[C@@]21C | 133% (active) | 141 |
| CC(=O)OCC(=O)[C@@]1(O)CC[C@H]2[C@@H]3CCC4=CC(=O)C=C[C@]4(C)[C@H]3[C@@H](O)C[C@@]21C | 89% (inactive) | 94 |
| C[C@@H]1C[C@H](Nc2ccccc2)c2ccccc2N1C(=O)c1cccnc1 | 97% (inactive) | 103 |
| O=C(c1ccco1)N(CCC(c1ccccc1)c1ccco1)Cc1ccco1 (stereo unspecified) | 99% (inactive) | 101 |
| Cc1ncoc1C(=O)N1CCCC(C(=O)c2ccc(-c3ccccc3)c(F)c2)C1 (stereo unspecified) | 82% (inactive) | 75 |
| COc1ccc(CCNC(=S)NC(=O)/C=C/c2ccc(C)cc2)cc1OC | 82% (inactive) | 81 |
| CC12CCC(C(=O)NNc3ccccc3)(C(=O)C1=O)C2(C)C (stereo unspecified) | 92% (inactive) | 88 |
| CCOC(=O)C(=O)Nc1ccc(Oc2ccccc2)cc1 | 85% (inactive) | 84 |
| C(=C\c1ccccc1)/CN1CCN(C(c2ccccc2)c2ccccc2)CC1 | 107% (active) | 125 |
| CCOC(=O)c1oc2cc(OCC(N)=O)ccc2c(=O)c1-c1ccc(OC)c(OC)c1 | 82% (inactive) | 82 |
| CC(NC(=O)c1ccc(OC2CCN(Cc3ccccn3)CC2)cc1)c1ccccc1 (stereo unspecified) | 73% (inactive) | 66 |
| Fc1ccc(NC(=S)Nc2ccccc2Cl)cc1 | 92% (inactive) | 93 |
| Cc1coc2cc3oc(=O)c(CCC(=O)O)c(C)c3cc12 | 105% (inactive) | 107 |
| COc1ccc(OC)c(NC2=C(Cl)C(=O)N(Cc3ccccc3)C2=O)c1 | 88% (inactive) | 100 |
| CC(C)C(CCN1C(=O)CCC1=O)C1CCOC(C)(C)C1 (stereo unspecified) | 87% (inactive) | 90 |
| O=C(O)CCCN1C(=O)NC2NC(=O)NC21 (stereo unspecified) | 91% (inactive) | 95 |
| CCOC(=O)C1C(=O)OC2(CCOC(C)(C)C2)C1C(=O)OCC (stereo unspecified) | 90% (inactive) | 87 |
| Cc1ccc2c(c1)C(C)(C)[C@]1(C)NC(=O)CCN21 | 94% (inactive) | 97 |
| CC(C)(CO)CNC(=O)CC1C(=O)NCCN1CC(c1ccccc1)c1ccccc1 (stereo unspecified) | 85% (inactive) | 89 |
| O=C(CCC1CCCN(C(=O)c2ccsc2)C1)NCc1ccc(F)c(F)c1 (stereo unspecified) | 81% (inactive) | 83 |
| O=C1CCCCCN1Cc1ccccc1 | 86% (inactive) | 90 |
